What all share (design): scale not given: direction of the effect not stated beside the values
Test [1] addresses Protein translocase subunit SecA (Escherichia coli (strain K12)) (UniProt P10408). The experiment in a line: Assay to Identify E. coli SecA ATPase Inhibitors. It counts as functional. The note with it: 30 µM.
The target in test [2] is T1, Ubiquitin-activating enzyme e1, putative (Leishmania donovani (strain BPK282A1)) (UniProt E9BSI1).
T1 sequence (whole entry): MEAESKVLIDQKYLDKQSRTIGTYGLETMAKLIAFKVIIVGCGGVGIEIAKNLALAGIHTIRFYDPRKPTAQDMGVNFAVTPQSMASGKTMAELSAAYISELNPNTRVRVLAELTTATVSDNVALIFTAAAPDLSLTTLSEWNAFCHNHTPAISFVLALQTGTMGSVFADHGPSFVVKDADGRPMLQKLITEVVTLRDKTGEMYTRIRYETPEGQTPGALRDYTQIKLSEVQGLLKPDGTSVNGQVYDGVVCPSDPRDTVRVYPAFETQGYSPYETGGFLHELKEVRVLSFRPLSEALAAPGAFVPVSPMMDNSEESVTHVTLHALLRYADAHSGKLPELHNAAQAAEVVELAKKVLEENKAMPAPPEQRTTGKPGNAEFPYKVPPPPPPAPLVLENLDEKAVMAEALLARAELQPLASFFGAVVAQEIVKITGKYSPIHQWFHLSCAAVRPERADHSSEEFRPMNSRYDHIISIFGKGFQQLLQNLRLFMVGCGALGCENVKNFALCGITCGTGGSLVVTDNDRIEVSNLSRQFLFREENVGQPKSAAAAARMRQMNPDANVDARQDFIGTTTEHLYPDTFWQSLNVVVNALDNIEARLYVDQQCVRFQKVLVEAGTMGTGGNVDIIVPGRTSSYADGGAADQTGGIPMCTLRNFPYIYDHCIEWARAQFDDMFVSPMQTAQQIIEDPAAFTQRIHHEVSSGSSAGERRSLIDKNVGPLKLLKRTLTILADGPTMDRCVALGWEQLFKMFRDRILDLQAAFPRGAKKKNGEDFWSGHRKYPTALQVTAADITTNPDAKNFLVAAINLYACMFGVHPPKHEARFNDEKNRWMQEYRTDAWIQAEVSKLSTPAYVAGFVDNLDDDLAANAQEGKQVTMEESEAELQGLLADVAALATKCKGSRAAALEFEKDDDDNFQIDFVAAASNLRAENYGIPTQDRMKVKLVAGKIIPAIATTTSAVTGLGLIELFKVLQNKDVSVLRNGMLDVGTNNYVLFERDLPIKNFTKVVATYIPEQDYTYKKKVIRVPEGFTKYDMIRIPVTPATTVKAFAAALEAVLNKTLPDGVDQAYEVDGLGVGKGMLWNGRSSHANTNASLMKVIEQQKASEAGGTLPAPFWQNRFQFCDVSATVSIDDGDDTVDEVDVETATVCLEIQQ
The experiment in a line: Leishmania donovani Ubiquitin Activating Enzyme (LdE1). It counts as functional. As to conditions: 30 µM.

Test [3] concerns the target AMP-activated protein kinase, AMPK (Homo sapiens) (UniProt P54646+O43741+P54619+Q9UGJ0+Q9Y478+Q13131+Q9UGI9). The experiment in a line: AMP-dependent Kinase enzyme assay. An in vitro enzyme assay that detects ADP turnover that is directly proportional to AMPK activity. This uses naive AMPK that is activated during the assay with MK-8722. It counts as functional. As to conditions: 30 µM.

Test [4] addresses Sialic acid-binding Ig-like lectin 9 (Homo sapiens) (UniProt Q9Y336). Kind of test: Hs-Siglec9 ALPHAscreen SOP 20170721. The note with it: 10 µM. (In Alpha technology, singlet oxygen from a donor bead excites a nearby acceptor bead.)
In a further test the test system is Trypanosoma cruzi. The experiment in a line: Trypanosoma cruzi phosphomannomutase and mannose-1-phosphate guanylyltransferase assay. It counts as functional. The note with it: 10 µM.
Test [5] deals with T2, Arginase-2, mitochondrial (Homo sapiens) (UniProt P78540).
T2 sequence (whole entry): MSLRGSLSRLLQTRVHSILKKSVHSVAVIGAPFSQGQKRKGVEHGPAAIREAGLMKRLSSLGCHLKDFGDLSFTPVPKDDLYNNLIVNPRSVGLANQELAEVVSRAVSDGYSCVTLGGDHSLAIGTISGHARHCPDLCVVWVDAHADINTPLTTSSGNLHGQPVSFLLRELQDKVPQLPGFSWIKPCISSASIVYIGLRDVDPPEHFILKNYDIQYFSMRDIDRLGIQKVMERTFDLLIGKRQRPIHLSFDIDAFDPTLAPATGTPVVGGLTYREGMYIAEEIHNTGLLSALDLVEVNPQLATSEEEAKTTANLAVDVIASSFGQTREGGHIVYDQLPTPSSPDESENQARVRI
Kind of test: in vitro enzyme assay to detect the production of urea directly proportional to the activity of Arginase II. Further: in the data most compounds retested in dose-response had high values. It counts as functional. The note with it: 33.3 µM.

Test [6] addresses T3, Proteasome subunit beta (Trypanosoma cruzi) (UniProt O96673).
T3 sequence (whole entry): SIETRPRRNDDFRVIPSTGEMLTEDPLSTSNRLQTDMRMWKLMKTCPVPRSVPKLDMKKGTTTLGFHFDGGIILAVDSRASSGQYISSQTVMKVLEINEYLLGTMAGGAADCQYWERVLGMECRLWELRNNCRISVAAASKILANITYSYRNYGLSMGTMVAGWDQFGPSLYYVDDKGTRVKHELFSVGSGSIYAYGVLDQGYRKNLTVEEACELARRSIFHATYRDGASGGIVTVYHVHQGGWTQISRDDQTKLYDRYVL
The experiment in a line: Trypanosoma cruzi proteasome chymotrypsin-like activity (TcProtChymo) assay. Further: in the data most compounds retested in dose-response had high values. It counts as functional. As to conditions: 9.37 µM.

The species entered for a further test is Homo sapiens. Kind of test: To identify inhibition of the IFN signalling (Jak-Stat) pathway via expression of an eGFP reporter gene under the control of an IFN-stimulated response element (ISRE) containing MxA promoter. As to conditions: 30 µM. It counts as functional. A general note: In a reporter assay the amount or activity of a reporter protein is the signal.

The target in test [7] is T4, Tyrosyl-tRNA synthetase, putative (Trypanosoma cruzi (strain CL Brener)) (UniProt Q4DSP6).
T4 sequence (whole entry): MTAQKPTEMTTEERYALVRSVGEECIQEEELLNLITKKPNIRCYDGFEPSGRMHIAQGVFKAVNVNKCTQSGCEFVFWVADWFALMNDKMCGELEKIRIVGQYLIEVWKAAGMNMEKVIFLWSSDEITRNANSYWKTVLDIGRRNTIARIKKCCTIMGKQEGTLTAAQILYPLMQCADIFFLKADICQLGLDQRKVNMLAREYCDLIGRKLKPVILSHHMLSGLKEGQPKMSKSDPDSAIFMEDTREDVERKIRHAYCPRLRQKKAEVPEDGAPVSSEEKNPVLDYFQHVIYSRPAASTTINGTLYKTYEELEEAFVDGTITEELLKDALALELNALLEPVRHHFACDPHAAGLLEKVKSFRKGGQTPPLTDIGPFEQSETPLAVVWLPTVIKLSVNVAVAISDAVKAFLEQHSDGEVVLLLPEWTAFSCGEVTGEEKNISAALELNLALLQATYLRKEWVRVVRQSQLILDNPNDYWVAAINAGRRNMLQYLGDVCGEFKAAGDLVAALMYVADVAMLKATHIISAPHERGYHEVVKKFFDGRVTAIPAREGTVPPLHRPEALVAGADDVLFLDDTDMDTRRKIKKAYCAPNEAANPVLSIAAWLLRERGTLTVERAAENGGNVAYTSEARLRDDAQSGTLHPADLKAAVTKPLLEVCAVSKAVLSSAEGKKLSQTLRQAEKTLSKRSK
The experiment in a line: Trypanosoma cruzi tyrosyl tRNA synthetase (TcYRS) _High Tyrosine SOP. Further: in the data most compounds retested in dose-response had high values. It counts as functional. As to conditions: 30 µM.

The target in test [8] is T4, Tyrosyl-tRNA synthetase, putative (Trypanosoma cruzi (strain CL Brener)). The experiment in a line: Trypanosoma cruzi tyrosyl tRNA synthetase (TcYRS) SOP. It counts as functional. As to conditions: 30 µM.
Test [9] deals with Chromo domain-containing protein 1 (Saccharomyces cerevisiae (strain ATCC 204508 / S288c) (Baker's yeast)) (UniProt P32657). The experiment in a line: ScCHD-1 Enzyme Inhibition Assay. Further: in the data most compounds retested in dose-response had high values. It counts as functional. The note with it: 30 µM.
Sequence of Chromo domain-containing protein 1 (Saccharomyces cerevisiae (strain ATCC 204508 / S288c) (Baker's yeast)) (P32657 whole entry, the tested form may be a part): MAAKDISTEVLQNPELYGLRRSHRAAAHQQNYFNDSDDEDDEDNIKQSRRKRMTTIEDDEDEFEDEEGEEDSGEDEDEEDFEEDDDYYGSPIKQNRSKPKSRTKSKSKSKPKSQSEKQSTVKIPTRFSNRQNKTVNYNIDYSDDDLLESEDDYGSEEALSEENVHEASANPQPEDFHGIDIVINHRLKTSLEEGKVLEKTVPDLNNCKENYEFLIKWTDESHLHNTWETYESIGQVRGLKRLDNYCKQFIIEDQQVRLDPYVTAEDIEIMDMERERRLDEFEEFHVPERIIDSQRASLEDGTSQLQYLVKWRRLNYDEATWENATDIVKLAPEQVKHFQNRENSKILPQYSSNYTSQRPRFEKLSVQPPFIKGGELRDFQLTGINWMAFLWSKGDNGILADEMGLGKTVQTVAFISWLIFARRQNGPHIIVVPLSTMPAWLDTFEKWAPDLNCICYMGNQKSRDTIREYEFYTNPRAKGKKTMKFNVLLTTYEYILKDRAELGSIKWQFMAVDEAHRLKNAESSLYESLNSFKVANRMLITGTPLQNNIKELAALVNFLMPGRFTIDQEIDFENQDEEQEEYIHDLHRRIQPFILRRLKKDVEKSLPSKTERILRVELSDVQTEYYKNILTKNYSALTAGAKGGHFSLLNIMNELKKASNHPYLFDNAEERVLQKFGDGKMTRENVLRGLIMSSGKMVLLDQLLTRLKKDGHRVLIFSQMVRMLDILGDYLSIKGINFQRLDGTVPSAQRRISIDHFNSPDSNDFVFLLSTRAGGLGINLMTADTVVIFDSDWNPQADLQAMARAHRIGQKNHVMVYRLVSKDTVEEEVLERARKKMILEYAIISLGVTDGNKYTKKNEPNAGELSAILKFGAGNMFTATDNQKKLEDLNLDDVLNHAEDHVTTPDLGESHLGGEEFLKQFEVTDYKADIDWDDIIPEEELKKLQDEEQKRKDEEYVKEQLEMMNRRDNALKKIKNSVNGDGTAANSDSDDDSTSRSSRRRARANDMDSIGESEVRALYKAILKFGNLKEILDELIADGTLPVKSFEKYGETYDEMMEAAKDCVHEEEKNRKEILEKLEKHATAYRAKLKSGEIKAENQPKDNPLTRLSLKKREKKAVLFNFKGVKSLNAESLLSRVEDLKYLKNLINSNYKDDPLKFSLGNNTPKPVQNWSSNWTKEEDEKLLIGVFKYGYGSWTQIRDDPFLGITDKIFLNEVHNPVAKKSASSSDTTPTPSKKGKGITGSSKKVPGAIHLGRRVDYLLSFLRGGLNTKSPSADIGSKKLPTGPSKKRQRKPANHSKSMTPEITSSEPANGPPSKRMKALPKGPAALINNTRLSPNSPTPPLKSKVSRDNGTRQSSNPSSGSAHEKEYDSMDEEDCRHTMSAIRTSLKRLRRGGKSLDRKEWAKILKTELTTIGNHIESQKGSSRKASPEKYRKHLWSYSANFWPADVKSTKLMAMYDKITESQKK

For some of these results: Entries with a potency or affinity are not part of this list.

Sequence of Sialic acid-binding Ig-like lectin 9 (Homo sapiens) (Q9Y336 whole entry): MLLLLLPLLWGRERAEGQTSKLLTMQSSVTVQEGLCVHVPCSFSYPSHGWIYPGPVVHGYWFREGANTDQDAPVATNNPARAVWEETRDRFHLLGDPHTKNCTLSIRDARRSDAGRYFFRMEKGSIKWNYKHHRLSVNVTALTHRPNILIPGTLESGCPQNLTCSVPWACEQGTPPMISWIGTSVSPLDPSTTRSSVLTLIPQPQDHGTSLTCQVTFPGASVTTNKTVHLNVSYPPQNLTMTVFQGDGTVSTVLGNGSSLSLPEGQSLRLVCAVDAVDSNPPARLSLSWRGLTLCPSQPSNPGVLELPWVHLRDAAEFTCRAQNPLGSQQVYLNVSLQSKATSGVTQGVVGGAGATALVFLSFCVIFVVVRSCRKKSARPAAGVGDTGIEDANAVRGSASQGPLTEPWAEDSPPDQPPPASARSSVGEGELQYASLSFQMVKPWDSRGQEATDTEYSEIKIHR
Sequence of Protein translocase subunit SecA (Escherichia coli (strain K12)) (P10408 whole entry): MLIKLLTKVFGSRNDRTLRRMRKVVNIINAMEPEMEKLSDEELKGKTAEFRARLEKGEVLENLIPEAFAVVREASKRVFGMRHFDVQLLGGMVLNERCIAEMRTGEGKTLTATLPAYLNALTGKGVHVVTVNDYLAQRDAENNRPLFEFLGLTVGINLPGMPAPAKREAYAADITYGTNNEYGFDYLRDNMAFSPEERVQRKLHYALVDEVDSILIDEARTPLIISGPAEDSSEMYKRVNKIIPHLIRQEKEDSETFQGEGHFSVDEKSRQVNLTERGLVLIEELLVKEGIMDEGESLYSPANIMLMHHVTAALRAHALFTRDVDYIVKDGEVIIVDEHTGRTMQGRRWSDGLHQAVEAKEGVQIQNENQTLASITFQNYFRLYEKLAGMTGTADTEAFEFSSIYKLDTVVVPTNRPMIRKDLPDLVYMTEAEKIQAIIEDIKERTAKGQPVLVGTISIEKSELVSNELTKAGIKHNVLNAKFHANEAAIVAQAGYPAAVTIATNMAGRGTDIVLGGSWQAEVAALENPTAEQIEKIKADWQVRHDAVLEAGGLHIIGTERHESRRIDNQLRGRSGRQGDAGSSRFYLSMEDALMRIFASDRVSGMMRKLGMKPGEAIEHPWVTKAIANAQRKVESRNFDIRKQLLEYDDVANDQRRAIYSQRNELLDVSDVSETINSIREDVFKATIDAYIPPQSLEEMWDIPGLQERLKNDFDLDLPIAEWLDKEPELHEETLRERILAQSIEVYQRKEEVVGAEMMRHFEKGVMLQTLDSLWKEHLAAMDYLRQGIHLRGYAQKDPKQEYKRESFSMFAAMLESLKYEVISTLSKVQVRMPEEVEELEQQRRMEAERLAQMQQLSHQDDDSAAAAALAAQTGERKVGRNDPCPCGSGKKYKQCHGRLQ

`COc1ccccc1OCC(=O)NS(=O)(=O)c1ccccc1F`: the Percent Effect in [1] was -3.52%; in [2], 13.5%; in test [3] it was -3.34%; in [4], 25.9%; in the test with Trypanosoma cruzi, 4.44%; in test [5], -0.952%. For the same compound, the Percent Effect was 11.9% in test [6]; 6.7% in the test listed under Homo sapiens; 2.65% in test [7]; 9.76% in test [8]; -10.8% in [9].
In the case of `Cc1cccc(S(=O)(=O)NCC(C)N2CCN(C)CC2)c1Cl` (stereo unspecified), the Percent Effect was -5.19% in test [1]; 2.6% in [2]; -2.53% in test [3]; -0.382% in test [4]; -0.492% with Trypanosoma cruzi; -2.76% in test [5]. Also, the Percent Effect in [6] worked out at 2.83%; in the test filed under Homo sapiens, 7.45%; in test [7], 0%; in test [8], 3.7%; in test [9] it was 0.187%.
In the case of `CCn1cnnc1CNC(=O)N1CCCN(C(C)=O)CC1`, the Percent Effect in test [1] was -6.81%; in [2], 15.6%; in test [3] it was -0.601%; in test [4] it was 0.0707%; in the test with Trypanosoma cruzi it was 0.881%; in test [5], 4.84%. In addition, the Percent Effect is 12.7% in test [6]; 1.78% in the test listed under Homo sapiens; 10.5% in [7]; 25.9% in test [8]; -20.1% in test [9].
Regarding `CCOc1cc(C)nc(N2CCN(C(=O)c3ccnn3C)CC2)n1`, the Percent Effect in test [1] was -1.84%; in [2], 5.41%; in [3], -0.273%; in test [4] it was 4.02%; in the test with Trypanosoma cruzi, 3.62%; in test [5], -3.51%. Moreover, the Percent Effect in [6] is 4.67%; in the test filed under Homo sapiens, 2.75%; in test [7], 3.96%; in [8] it was 18.3%; in [9], -3.83%.
Turning to `COCCNC(=O)C(C)n1cc(Br)cn1` (stereo unspecified), the Percent Effect in [1] was -3.71%; in [2], 5.2%; in test [3], 1.52%; in test [4], 7.73%; with Trypanosoma cruzi it was 0.492%; in test [5], -2.76%. Moreover, the Percent Effect in test [6] is 13.1%; in the test listed under Homo sapiens, 5.02%; in test [7], 9.68%; in [8], 16.1%; in [9], 135%.
In the case of `O=C(O)c1nnn(-c2ccc(F)c(F)c2)c1-c1ccncc1`, the Percent Effect in test [1] was -2.11%; in test [2], 13.2%; in test [3], 4.49%; in test [4] it was -2.68%; in the test on Trypanosoma cruzi it was -3.6%; in test [5], 4.73%. The Percent Effect in test [6] is 20.6%; in the test listed under Homo sapiens, -18.7%; in [7] it was 2.13%; in [8] it was 2.6%; in test [9] it was -1.59%.
For the compound `CC1=Nc2c(c(=O)[nH]n2C(C)C)C(c2ccc(F)c(F)c2)S1` (stereo unspecified), the Percent Effect in [1] was -5.53%; in test [2], -6.67%; in test [3], 8.28%; in test [4], 12.2%; in the test with Trypanosoma cruzi, -0.197%; in test [5], 1.58%. Moreover, the Percent Effect in test [6] is 9.8%; in the test filed under Homo sapiens it was 34%; in test [7], 18%; in [8], 20.5%; in test [9] it was 2.07%.
Consider `Cc1noc(C2CCCN(C(=O)c3ccc(Br)o3)C2)n1` (stereo unspecified), for which the Percent Effect in test [1] is -6.46%; in test [2] it was 13%; in test [3], -5.37%; in test [4], -19.7%; with Trypanosoma cruzi, 7.54%; in test [5], -4.84%. Besides, the Percent Effect in test [6] is 13.8%; in the test listed under Homo sapiens, 1.55%; in test [7] it was 3.81%; in [8], 21.2%; in [9], -17.1%.
For `O=C1[C@H]2CC[C@H](CN(Cc3ccccc3OC(F)F)C2)N1CC1CC1`, the Percent Effect in [1] turned out to be 2.17%; in test [2] it was 13.5%; in test [3] it was 8.9%; in [4], 13.9%; in the test on Trypanosoma cruzi, 4.05%; in test [5], 13.3%. Also, the Percent Effect in test [6] is 17.1%; in the test listed under Homo sapiens, 19%; in [7], 7.94%; in test [8], 17.1%; in test [9], -1.8%.
On to `Cc1ccc(NC2CCN(C(=O)CN(C)C3CC3)CC2)nn1`, for which the Percent Effect is -4.6% in test [1]; -6.33% in test [2]; -0.261% in test [3]; 16.3% in test [4]; -3.79% in the test on Trypanosoma cruzi; 0.645% in test [5]. Further, the Percent Effect in test [6] is 6.69%; in the test listed under Homo sapiens, -12.3%; in test [7], 4.17%; in test [8] it was 7.59%; in test [9], -6.68%.
For `O=C(N1CCCCC1)N1CCN(CC(O)c2ccc(F)cc2)CC1` (stereo unspecified), the Percent Effect in [1] is -0.539%; in [2] it was 13.2%; in [3], -0.12%; in test [4] it was 5.2%; in the test with Trypanosoma cruzi, -4.51%; in test [5], 4.21%. The Percent Effect was 4.84% in [6]; 20.8% in the test listed under Homo sapiens; 8.33% in test [7]; 17.1% in test [8]; -5.09% in test [9].

(Values after ChEMBL document CHEMBL3988442, “University of Dundee, Small-Polar-MMV Screening Library” (2021).)
